Measurements published in PubChem BioAssay AID720650 (Broad Institute, 2013).
Values without a mark were called inactive. The source made the active and inactive calls. The rule behind the calls is not given here.

Assay: Biochemical counterscreen for C difficile toxins, absence of UDPG, inhibitor dose response (AID 720650)
Conditions: series mostly up to 19.5 µM; activity change, negative = inhibition: at the top concentration

| SMILES | activity change, negative = inhibition [%] | AC50 |
| --- | --- | --- |
| CCNC(=O)C[C@@H]1CC[C@H]2[C@H](COc3ccc(NC(C)=O)cc3C(=O)N2C)O1 | 6.46 | – |
| O=C(O)C1C(=O)NCC1c1ccccc1 (stereo not drawn) | -10.6 | – |
| COc1cccc(C(=O)OCC(=O)Nc2cc(C)on2)c1OC | -16.1 | – |
| CC1CN=C(Nc2cccc(S(=O)(=O)N(C)C)c2)S1 (stereo not drawn) | 4.21 | – |
| O=C(NC(=S)Nc1ccc(O)cc1)c1ccccc1Cl | – | 13.3 µM (active) |
| Fc1ccc(-c2nc3ccc(Br)cn3c2Cc2ccccc2)cc1 | -2.94 | – |
| COC(=O)c1ccc(OC(=O)c2ccc(OC)cc2)c(OC)c1 | 5.2 | – |
| Oc1ccc(/C=N/n2cc(-c3ccccc3)[nH]c2=S)cc1 | – | 6.42 µM (active) |
| Cc1ccc(S(=O)(=O)N2CCCC2C(=O)Nc2ccc(O)cc2)cc1 (stereo not drawn) | – | 16.6 µM (active) |
| CCOc1ccc(S(=O)(=O)NCc2ccccc2Cl)cc1C(N)=O | – | > 39 µM |
| Cc1ccc(/C=C/c2onc(C)c2S(=O)(=O)N2CCC(C(=O)N3CCCCC3)CC2)cc1 | -13.5 | – |
| O=C(C[C@H]1CC[C@H]2[C@@H](COC[C@H](O)CN2C(=O)Nc2ccc(Cl)c(Cl)c2)O1)NCc1ccncc1 | 8.56 | – |
| COc1ccc(/C=N/N=C2/NC(=O)C(CC(=O)NC(N)=O)S2)cc1 (stereo not drawn) | -11.2 | – |
| CN1C(=O)c2cc(NC(=O)c3cccc(F)c3)ccc2OC[C@@H]2O[C@@H](CC(=O)NCC3CCCCC3)CC[C@H]21 | – | inactive |
| Cc1onc(-c2c(F)cccc2Cl)c1C(=O)Nc1nnc(C(F)(F)F)s1 | -11.9 | – |
| CC(C)(C)C(=O)C1=C(O)C(=O)N(c2ccccc2)C1c1ccccc1 (stereo not drawn) | – | > 39 µM |
| C[C@H]1CN([C@@H](C)CO)S(=O)(=O)c2ccc(-c3ccncc3)cc2O[C@@H]1CN(C)Cc1ccc(Oc2ccccc2)cc1 | 1.01 | – |
| COc1ccccc1CNC(=O)CN(c1ccc(C)cc1)S(=O)(=O)c1c(C)n[nH]c1C | 2.29 | – |
| O=[N+]([O-])c1c(Nc2ccccc2O)ccc2nonc12 | – | > 39 µM |

| SMILES | activity change, negative = inhibition [%] | AC50 |
| --- | --- | --- |
| CCS(=O)(=O)c1ccc2oc(Nc3ccc(C(C)(C)C)cc3)nc2c1 | -6.91 | – |
| Cn1c(=O)[nH]c(=O)c2c1[nH]c(=S)n2Cc1ccc(Cl)cc1 | – | > 39 µM |
| CCCNC(=O)N1CC[C@@H]2[C@@H](CO)N(C)c3ccc(-c4ccccc4)cc3[C@@H]21 | – | 3.93 µM (active) |
| CN(C)CCCNC(=O)C[C@H]1CC[C@@H]2[C@@H](COc3ccc(NC(=O)c4ccc5c(c4)OCO5)cc3C(=O)N2C)O1 | -0.21 | – |
| Cc1nc2ccccn2c1-c1ccnn1S(=O)(=O)c1ccc(F)cc1 | -14.9 | – |
| Fc1ccc(/C=C\c2nccc3c2[nH]c2ccccc23)cc1 | -10 | – |
| Nc1ccc(N=Nc2ccc(O)cc2)c(N)n1 | – | 7.86 µM (active) |
| CCC(=O)N1CC[C@@H]2[C@@H](CO)N(C)c3ccc(-c4ccccc4)cc3[C@@H]21 | – | 6.31 µM (active) |
| COC(=O)C1=C(c2ccc(F)cc2OCc2ccccc2)C[C@@H]2CC[C@H]1N2C(=O)NCCOc1ccccc1 | 6.43 | – |
| Cc1ccc(C)c2c1cc(C)c1nnc(SCC(=O)NCc3ccc4c(c3)OCO4)n12 | – | 13.1 µM (active) |
| Cc1ccc(NCCN(C)C)c2c(=O)c3cc(O)ccc3sc12 | – | 5.2 µM (active) |
| CCOc1ccc(NC(=O)c2ccc(CC)s2)c([N+](=O)[O-])c1 | -8.67 | – |
| COCC(=O)N1CC[C@H]2[C@@H]1c1cc(-c3ccc(OC)cc3)ccc1N(C)[C@H]2CO | – | 7.62 µM (active) |
| COc1ccc(CNC(=O)c2cc3c(s2)CN(Cc2ccccc2)C3)cc1 | -2.76 | – |
| COc1ccc(S(=O)(=O)Nc2ccc3oc(C)c(C(=O)O)c3c2)cc1 | – | > 39 µM |
| CCNC(=O)C[C@H]1CC[C@@H]2[C@@H](COc3ccc(NC(=O)c4ccc5c(c4)OCO5)cc3C(=O)N2C)O1 | – | > 39 µM |
| CSc1nc(Cl)cc(Nc2ccc(O)cc2)n1 | -7.48 | – |
| CC[C@H](C)[C@@H]1NC(=O)c2cc([N+](=O)[O-])cc(I)c2NCC[C@@H](C(N)=O)NC(=O)[C@H](CCCN=C(N)N)NC1=O | 1.27 | – |
| CSc1ccc(/C=N/N2CCN(Cc3ccc(Cl)cc3)CC2)cc1 | -14.4 | – |
